Several values for one entry are separate records, joined by “and”; a condition that tells them apart may be missing. Equal entries are not always repeated.
Columns and labels:
Experiment in all cases: thermal shift delta Tm vs DMSO control; higher = stronger stabilization (binding)
Details in all cases: 12.5 µM; protein concentration 2 µM
[1] = test system: LOC_OS01G57100-cb003
Method in brief: (§1)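 Heating from 25°C to 95°C at 0.05°C/s, fluorescence was recorded for 19.5 μl wells of 2 μM E. coli-expressed, purified rice kinase domain in 100 mM potassium phosphate pH 7.5, 150 mM NaCl, 10% glycerol and 5 × SYPRO Orange with compound in DMSO. Boltzmann fits gave melting temperatures for this differential scanning fluorimetry assay. The shift reported is the mean of three replicates against the DMSO-only protein.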

[2] = test system: LOC_OS01G60330-cb001
Method in brief: as §1

[3] = test system: LOC_OS01G60700-cb002
Method in brief: as §1

[4] = test system: LOC_OS01G63280-cb003
Method in brief: as §1

[5] = test system: LOC_OS01G67340-cb003
Method in brief: as §1

[6] = test system: LOC_OS01G70970-cb002
Method in brief: as §1

[7] = test system: LOC_OS02G07810-cb001
Method in brief: as §1

[8] = test system: LOC_OS02G08530-cb003
Method in brief: as §1

[9] = test system: LOC_OS02G14120-cb001
Method in brief: as §1

[10] = test system: LOC_OS02G17970-cb001
Method in brief: as §1

[11] = test system: LOC_OS02G45750-cb003
Method in brief: as §1

[12] = test system: LOC_OS02G54510-cb004
Method in brief: as §1

[13] = test system: LOC_OS03G04050-cb001
Method in brief: as §1

[14] = test system: LOC_OS03G12390-cb001
Method in brief: as §1

[15] = test system: LOC_OS03G27990-cb004
Method in brief: as §1

[16] = test system: LOC_OS03G50450-cb001
Method in brief: as §1

[17] = test system: LOC_OS03G50810-cb003
Method in brief: as §1

[18] = test system: LOC_OS04G35114-cb001
Method in brief: as §1

[19] = test system: T1, LOC_OS04G38480-cb003
T1 sequence (whole entry): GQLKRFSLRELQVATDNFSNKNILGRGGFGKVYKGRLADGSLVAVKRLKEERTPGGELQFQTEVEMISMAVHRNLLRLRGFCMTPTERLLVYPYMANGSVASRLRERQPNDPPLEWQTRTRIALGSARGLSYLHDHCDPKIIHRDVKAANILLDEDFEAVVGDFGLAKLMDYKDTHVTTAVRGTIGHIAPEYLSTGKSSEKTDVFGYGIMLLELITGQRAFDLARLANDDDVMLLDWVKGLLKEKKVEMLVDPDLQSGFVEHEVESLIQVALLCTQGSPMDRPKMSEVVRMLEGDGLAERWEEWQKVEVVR
Method in brief: as §1

[20] = test system: T2, LOC_OS04G41100-cb001
T2 sequence (whole entry): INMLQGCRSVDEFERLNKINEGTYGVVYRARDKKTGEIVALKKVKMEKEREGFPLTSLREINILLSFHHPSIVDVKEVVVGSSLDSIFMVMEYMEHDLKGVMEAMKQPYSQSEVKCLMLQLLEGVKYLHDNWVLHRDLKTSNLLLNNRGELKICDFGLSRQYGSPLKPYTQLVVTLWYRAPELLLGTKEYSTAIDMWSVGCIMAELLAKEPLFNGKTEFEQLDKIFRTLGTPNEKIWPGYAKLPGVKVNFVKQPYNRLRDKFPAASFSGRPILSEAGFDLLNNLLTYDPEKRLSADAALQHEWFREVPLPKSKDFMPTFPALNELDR
Method in brief: as §1
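Further: purified Escherichia coli-expressed rice kinase domain construct.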

Structure (SMILES)	thermal shift delta Tm [1]	thermal shift delta Tm [2]	thermal shift delta Tm [3]	thermal shift delta Tm [4]	thermal shift delta Tm [5]	thermal shift delta Tm [6]	thermal shift delta Tm [7]	thermal shift delta Tm [8]	thermal shift delta Tm [9]	thermal shift delta Tm [10]	thermal shift delta Tm [11]	thermal shift delta Tm [12]	thermal shift delta Tm [13]	thermal shift delta Tm [14]	thermal shift delta Tm [15]	thermal shift delta Tm [16]	thermal shift delta Tm [17]	thermal shift delta Tm [18]	thermal shift delta Tm [19]	thermal shift delta Tm [20]
Cc1ccc(CNc2ncnc3ccc(-c4ccc(CO)o4)cc23)o1	1.69 °C	0.84 °C	0.78 °C	0.26 °C	-0.04 °C	0.37 °C	0.27 °C	1.61 °C	3.01 °C	1.11 °C	1.72 °C	0.02 °C	0.46 °C	1.65 °C	0.24 °C	0.03 °C	-0.19 °C	4.83 °C	0.75 °C	1.05 °C
O=C(NC1CCNCC1)c1n[nH]cc1NC(=O)c1c(Cl)cccc1Cl	0.75 °C and 1.2 °C	0.78 °C and 1.25 °C	0.49 °C and 1.4 °C	0.02 °C and 0.4 °C	-0.21 °C and 0.3 °C	0.28 °C and 0.16 °C	0.48 °C and 1.2 °C	0.49 °C and 0.58 °C	-0.32 °C and 0.19 °C	0.23 °C and 1.28 °C	0.66 °C and 1.33 °C	0.11 °C and 0.36 °C	0.15 °C and 0.29 °C	0.1 °C and 0.19 °C	0.04 °C and 0.36 °C	0.11 °C and 0.36 °C	0.29 °C and 0.51 °C	0.48 °C and 0.71 °C	0.07 °C and 1.75 °C	7.15 °C and 7.57 °C
CCn1c(=O)c(-c2ccc(-c3cncs3)cc2Cl)cc2cnc(Nc3ccc(N4CCN(C)CC4)cc3)nc21	1.89 °C	1.07 °C	0.86 °C	0.25 °C	1.37 °C	0.17 °C	0.59 °C	0.55 °C	-0.39 °C	0.23 °C	1.17 °C	0.43 °C	0.71 °C	-0.41 °C	0.34 °C	1.1 °C	0.27 °C	0.85 °C	0.15 °C	0.58 °C
O=C(c1ccc(Nc2nccc(-c3cc4ccccc4s3)n2)cc1)N1CCC(N2CCCC2)CC1 [IKK-16 (IKK Inhibitor VII)]	0.94 °C	12.6 °C	0.43 °C	2.16 °C	3.52 °C	2.66 °C	0 °C	2.32 °C	11.1 °C	0.35 °C	6.42 °C	1.74 °C	0.22 °C	2.55 °C	4.05 °C	1.23 °C	5.04 °C	5.32 °C	3.88 °C	4.91 °C
CN1CCN(Cc2ccc(NC(=O)Nc3ccc(Oc4ccnc(N)n4)cc3)cc2C(F)(F)F)CC1	-0.21 °C	0.73 °C	1.34 °C	8.29 °C	0.95 °C	2.3 °C	0.57 °C	2.59 °C	6.74 °C	1 °C	5.22 °C	7.6 °C	0.12 °C	1.46 °C	0.06 °C	-0.31 °C	3.62 °C	0.16 °C	2.07 °C	6.72 °C
COc1ccc(S(=O)(=O)N(CCO)c2ccccc2CN(C)C/C=C/c2ccc(Cl)cc2)cc1 [KN-93 Phosphate]	2.05 °C	2.19 °C	0.56 °C	0.11 °C	0.92 °C	0.38 °C	0.44 °C	0.66 °C	0.97 °C	0.03 °C	0.73 °C	-0.27 °C	0.31 °C	-0.19 °C	0.2 °C	0.48 °C	0.29 °C	0.92 °C	1.75 °C	0.58 °C
CN1c2ccccc2C(=O)Nc2cnc(Nc3ccc(N4CCC(O)CC4)cc3)nc21	0.2 °C	1.06 °C	0.97 °C	2.56 °C	1.01 °C	2.61 °C	0.39 °C	0.74 °C	11.1 °C	0.53 °C	5.71 °C	2.78 °C	0.24 °C	2.56 °C	1.24 °C	-0.12 °C	2.29 °C	3.85 °C	3.65 °C	0.15 °C
COc1cc2nccc(Oc3ccc(NC(=O)Nc4cc(C)on4)c(Cl)c3)c2cc1OC [Tivozanib (AV-951)]	1.99 °C	1.29 °C	0.04 °C	1.3 °C	0.1 °C	0.66 °C	0.91 °C	1.02 °C	6.58 °C	0.14 °C	2.56 °C	3.55 °C	0.02 °C	1.3 °C	0.02 °C	-0.03 °C	2.67 °C	3.47 °C	4.03 °C	0.72 °C
Cc1cc(CS(=O)(=O)c2ccccc2)cc(OCc2ccc(CN3CCC[C@@H]3CO)cc2)c1	0.61 °C	0.03 °C	1.22 °C	-0.1 °C	-0.36 °C	0.62 °C	0.61 °C	0.53 °C	-0.41 °C	0.96 °C	-0.41 °C	0.16 °C	0.65 °C	-0.25 °C	0.41 °C	0.6 °C	0.23 °C	0.57 °C	0.83 °C	0.44 °C
COc1cc(Nc2ncc3c(n2)-c2ccc(Cl)cc2C(c2c(F)cccc2OC)=NC3)ccc1C(=O)O [Alisertib (MLN8237)]	0.2 °C	0.56 °C	0.66 °C	0.76 °C	0.39 °C	0.83 °C	0.08 °C	0.3 °C	4.62 °C	0.21 °C	2.28 °C	4.54 °C	0.09 °C	0.11 °C	-0.26 °C	-0.33 °C	1.53 °C	2.39 °C	0.2 °C	0.09 °C
CC#CC(=O)Nc1ccc2ncnc(Nc3cccc(Br)c3)c2c1	-0.79 °C	0.53 °C	1.56 °C	0.9 °C	1.06 °C	0.37 °C	0.86 °C	1.43 °C	2.95 °C	1.1 °C	-0.66 °C	0.79 °C	0.48 °C	0.54 °C	0.39 °C	-0.04 °C	1.24 °C	3.68 °C	1.41 °C	0.03 °C
C#Cc1cccc(Nc2ncnc3cc(OCCOC)c(OCCOC)cc23)c1 [Erlotinib]	-0.31 °C	-0.11 °C	0.43 °C	-0.09 °C	0.02 °C	0.34 °C	-0.06 °C	0.9 °C	1.45 °C	0.75 °C	4.13 °C	0.7 °C	0.03 °C	2.11 °C	0.02 °C	-0.06 °C	1.07 °C	6.16 °C	1.65 °C	-0.05 °C
Cc1ccc(C(=O)Nc2ccc(Oc3cc4cnn(C)c4cc3-c3cn[nH]c3)c(F)c2)c(=O)n1-c1ccc(F)cc1	2.31 °C	1.94 °C	1.29 °C	5.18 °C	1.33 °C	0.33 °C	1.19 °C	1.25 °C	5.05 °C	1.48 °C	1.6 °C	0.17 °C	1.07 °C	0.61 °C	0.79 °C	1.3 °C	1.13 °C	0.73 °C	3.19 °C	1.32 °C

— the supplement of paper PMC9694430
